# ± gives the standard deviation of the averaged measurements.
# Experiments:
# [1] = system: mESC LDLR-Dup GFP reporter (SpCas9 MH-deletion repair); assay: fraction of GFP+ cells relative to DMSO control (fold change); higher = more MH-deletion repair to in-frame LDLR (or more editing); conditions: 2 µM; 7 days post-transfection
# [2] = system: 6.0 (DMSO control at this site: 1-bp insertion 0.296, MH deletion 0.491, edited 0.076) ACGATTGGCCCCCACAAAGCGGACCAGCCAGCGTGCTAGGGAATAAGGCCAACTTGCACCC; assay: fraction of edited reads among all mapped reads; higher = more Cas9 editing; conditions: mESC; 2uM; 72 h treatment, harvest day 5
# [3] = system: 6.0 (DMSO control at this site: 1-bp insertion 0.296, MH deletion 0.491, edited 0.076) ACGATTGGCCCCCACAAAGCGGACCAGCCAGCGTGCTAGGGAATAAGGCCAACTTGCACCC; assay: fraction of microhomology deletions among edited reads; higher = more MH deletions; conditions: mESC; 2uM; 72 h treatment, harvest day 5
# [4] = system: 6.0 (DMSO control at this site: 1-bp insertion 0.296, MH deletion 0.491, edited 0.076) ACGATTGGCCCCCACAAAGCGGACCAGCCAGCGTGCTAGGGAATAAGGCCAACTTGCACCC; assay: fraction of 1-bp insertions among edited reads; higher = more 1-bp insertion outcomes; conditions: mESC; 2uM; 72 h treatment, harvest day 5
# [5] = system: 24.0 GACCACAGCCCCCAGCAGGGGAGGCCCCCAGCAGGGGAGGCCCACACCTGCCCCAGCACCT; assay: fraction of edited reads among all mapped reads; higher = more Cas9 editing; conditions: mESC; 2uM; 72 h treatment, harvest day 5
# [6] = system: 24.0 GACCACAGCCCCCAGCAGGGGAGGCCCCCAGCAGGGGAGGCCCACACCTGCCCCAGCACCT; assay: fraction of microhomology deletions among edited reads; higher = more MH deletions; conditions: mESC; 2uM; 72 h treatment, harvest day 5
# [7] = system: 24.0 GACCACAGCCCCCAGCAGGGGAGGCCCCCAGCAGGGGAGGCCCACACCTGCCCCAGCACCT; assay: fraction of 1-bp insertions among edited reads; higher = more 1-bp insertion outcomes; conditions: mESC; 2uM; 72 h treatment, harvest day 5
smiles,measurement,setting,value
CC(C)(CNC(=O)c1cccc(-c2noc(C(F)(F)F)n2)c1)c1coc(-c2ccccc2)n1,fraction of GFP+ cells,[1],0.849 ± 0.2
Cc1cccc(CC(=O)N2CCc3c2ccc(-c2cn(C)c4ncnc(N)c24)c3F)n1,fraction of edited reads among all mapped reads,[2],0.114
same,fraction of microhomology deletions among edited reads,[3],0.501
same,fraction of 1-bp insertions among edited reads,[4],0.337
same,fraction of GFP+ cells,[1],0.925 ± 0.19
CC(=O)Nc1ccc(NC(=S)NC(=O)c2ccc(C(C)(C)C)cc2)cc1 [Tenovin-1],fraction of GFP+ cells,[1],0.623 ± 0.14
S=c1[nH]cnc2nc[nH]c12 [Mercaptopurine (6-MP)],fraction of edited reads among all mapped reads,[2],0.0919
same,fraction of microhomology deletions among edited reads,[3],0.519
same,fraction of 1-bp insertions among edited reads,[4],0.285
same,fraction of GFP+ cells,[1],2.22 ± 1.1
Cc1ccc(C(=O)NCCCCCC(=O)Nc2ccccc2N)cc1,fraction of edited reads among all mapped reads,[2],0.0825
same,fraction of 1-bp insertions among edited reads,[4],0.292
same,fraction of GFP+ cells,[1],1.26 ± 0.13
O=C(NO)c1cccc(C(=O)NCCc2ccccc2)c1,fraction of GFP+ cells,[1],0.743 ± 0.17
C[C@@H]1CN(CC(=O)Nc2ccc3c(c2)Cc2cccc(-c4cc(=O)cc(N5CCOCC5)o4)c2S3)C[C@H](C)O1,fraction of edited reads among all mapped reads,[2],0.0449
same,fraction of microhomology deletions among edited reads,[3],0.331
same,fraction of 1-bp insertions among edited reads,[4],0.475
same,fraction of GFP+ cells,[1],0.516 ± 0.11
Nc1cc(F)ccc1NC(=O)c1ccc(CNC(=O)/C=C/c2cccnc2)cc1 [Tucidinostat (Chidamide)],fraction of edited reads among all mapped reads,[5],0.0463
same,fraction of edited reads among all mapped reads,[2],0.0652
same,fraction of microhomology deletions among edited reads,[6],0.571
same,fraction of microhomology deletions among edited reads,[3],0.502
same,fraction of 1-bp insertions among edited reads,[7],0.103
same,fraction of 1-bp insertions among edited reads,[4],0.272
CCN1CCN(Cc2ccc(Nc3ncc(F)c(-c4cc(F)c5nc(C)n(C(C)C)c5c4)n3)nc2)CC1,fraction of GFP+ cells,[1],0.684 ± 0.039
Nc1nc(OCC2CCCCC2)c2[nH]cnc2n1,fraction of GFP+ cells,[1],0.88 ± 0.14
C[C@@H](N)c1ccc(C(=O)Nc2ccnc3[nH]ccc23)cc1,fraction of GFP+ cells,[1],1.54 ± 0.27
Nc1ccc(O)c(C(=O)O)c1 [Mesalamine],fraction of GFP+ cells,[1],0.933 ± 0.049
NC(=O)c1ccc2nc(-c3ccc(Oc4ccc(Cl)cc4)cc3)[nH]c2c1 [Chk 2 inhibitor II (BML-277)],fraction of edited reads among all mapped reads,[2],0.092
same,fraction of microhomology deletions among edited reads,[3],0.515
same,fraction of 1-bp insertions among edited reads,[4],0.278
same,fraction of GFP+ cells,[1],0.961 ± 0.26

# From the supplement of paper PMC8387472
